Records with an inconclusive call do not appear. Activity calls are given as the source filed them. The calls were made as follows: active = hit-call score of the fitted dose curve at least 0.9, where 1 is the maximum; inconclusive = response in the unintended direction; inactive = score below 0.9.
Molecular target: Cellular tumor antigen p53 (Homo sapiens) (UniProt P04637)
Test: TOX21_p53_BLA_p5_ratio: Tox21 HCT-116 p53 Agonism Beta-lactamase Assay, Ratio, Phase 5 (AID 2283599)
Outline: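 Beta-lactamase reporter ratio (blue 460 nm over green 530 nm, 405 nm excitation) after 2 h CCF4-AM loading, in HCT-116 cells exposed 16 h at 37 C to compounds pinned at 217-fold dilution. Increases relative to DMSO baseline scored.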

Chain of Cellular tumor antigen p53 (Homo sapiens) (P04637 whole entry, looked up): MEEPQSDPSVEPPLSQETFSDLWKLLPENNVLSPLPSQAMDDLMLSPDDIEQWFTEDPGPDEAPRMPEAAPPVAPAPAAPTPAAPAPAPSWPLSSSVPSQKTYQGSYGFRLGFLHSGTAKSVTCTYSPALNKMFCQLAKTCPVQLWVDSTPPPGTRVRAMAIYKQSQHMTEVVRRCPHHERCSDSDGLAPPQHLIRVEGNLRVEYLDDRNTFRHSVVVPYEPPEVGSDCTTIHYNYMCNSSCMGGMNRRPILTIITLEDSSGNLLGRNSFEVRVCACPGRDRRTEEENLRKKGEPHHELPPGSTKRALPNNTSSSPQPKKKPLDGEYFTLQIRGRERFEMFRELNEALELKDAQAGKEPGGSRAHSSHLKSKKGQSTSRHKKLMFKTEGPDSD

Question: How did the outcome turn out when `CC[C@@H]([C@H](C)O)n1ncn(-c2ccc(N3CCN(c4ccc(OC[C@@H]5CO[C@@](Cn6cncn6)(c6ccc(F)cc6F)C5)cc4)CC3)cc2)c1=O` was run?
Answer: Its outcome is “inactive”.

Question: For `O=C(O)CCCC/C=C(\c1ccccc1)c1cccnc1`, which outcome is on record?
Answer: The outcome was “inactive”.

Question: How did the outcome turn out when `CCN(O)CC` was run?
Answer: Its outcome is “inactive”.

Question: How did the outcome turn out when `CCOC(=O)c1cccnc1` was run?
Answer: The outcome was “inactive”.

Question: Which outcome does the source give for `CCCCCCCCCCCBr` here?
Answer: Its outcome is “inactive”.

Question: With `CC(C)(C(=O)c1cccnc1)c1cccnc1` as the compound, how does the outcome read?
Answer: Its outcome is “inactive”.

Question: `O=S(=O)(O)c1ccc2c(N=Nc3ccc(S(=O)(=O)O)c4ccccc34)c(O)c(S(=O)(=O)O)cc2c1` was tested. Which outcome did it give?
Answer: The outcome was “inactive”.

Question: For `CO[C@@H]1[C@@H](O[C@@H]2O[C@H](C)[C@@H](O[C@H]3C[C@@](C)(O)[C@@H](O)[C@H](C)O3)[C@H](N(C)C)[C@H]2O)[C@@H](CC=O)C[C@@H](C)[C@@H](O[C@@H]2CC[C@H](N(C)C)[C@@H](C)O2)/C=C/C=C/C[C@@H](C)OC(=O)C[C@H]1OC(C)=O`, which outcome is on record?
Answer: Its outcome is “inactive”.

Question: `Cc1nc(C)c(C)nc1C` was tested. Which outcome did it give?
Answer: The outcome was “inactive”.

Question: With `C[C@@H]1C[C@H]2[C@@H]3CCC4=CC(=O)C=C[C@]4(C)[C@@]3(Cl)[C@@H](O)C[C@]2(C)[C@@]1(OC(=O)c1ccco1)C(=O)CCl` as the compound, how does the outcome read?
Answer: The outcome was “inactive”.

Question: For `COCCOC(=O)C1=C(C)NC(C)=C(C(=O)OC(C)C)C1c1cccc([N+](=O)[O-])c1` (stereo unspecified), which outcome is on record?
Answer: Its outcome is “inactive”.

Question: Which outcome does the source give for `OCC(S)CS` (stereo unspecified) here?
Answer: Its outcome is “inactive”.

Question: With `CCCCCCC` as the compound, how does the outcome read?
Answer: The outcome was “inactive”.

Question: `CC(CCl)OC(C)CCl` (stereo unspecified) was tested. Which outcome did it give?
Answer: The outcome was “inactive”.

Question: How did the outcome turn out when `NS(=O)(=O)c1cc(C2(O)NC(=O)c3ccccc32)ccc1Cl` (stereo unspecified) was run?
Answer: Its outcome is “inactive”.

Question: For `C[C@]12CCC(=O)C=C1C=C[C@@H]1[C@@H]2CC[C@@]2(C)[C@H]1CC[C@@]21CCC(=O)O1`, which outcome is on record?
Answer: The outcome was “inactive”.
